From PubChem
KDM5B inhibitor = Primary screen for KDM5B Histone Demethylases FDH-coupled qHTS. Lysine-specific demethylase 5B (Homo sapiens), Q9UGL1. KDM5B demethylase, FDH-coupled NADH fluorescence (FDH is formaldehyde dehydrogenase). Potency, µM (titrated, usually from 57.7 µM), hits mostly inhibitors. hit rate 2.6% among 220,000. AID 1347165, 2019; active = well fitted inhibition curve with a large enough effect; also: 0% is about no effect; nearly all actives have a fitted effect of over 70% in size
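Here, H3K4me3 peptide (12.5 µM in substrate mix) is demethylated by KDM5BΔAP, 200 nM final, after 10 min compound exposure. Formaldehyde product is coupled through FDH (0.25 U/mL in mix) to NADH fluorescence; 30-min ΔRFU feeds dose-response curves.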
Active calls of the source: *; i = inactive. Many of the other results were omitted from the sample, so hits are more common in it than they were. Potency is read from the fitted curve at half-maximal effect.

SMILES	KDM5B inhibitor
Cc1c(-c2ccccc2)oc2c(C(=O)NC3CCN(Cc4ccccc4)C3)cccc2c1=O (centres undefined)	i
CC(=O)c1cccc(S(=O)(=O)NCCC(=O)NC(C)C)c1	i
CC/C=C(/C)C(=O)NCCCN1CCCC1	i
COc1cc2ncnc(NCc3ccc4c(c3)OCO4)c2cc1OC	i
C=CCNC(=O)CN1CCN(Cc2ccc(F)c3cccnc23)CC1	i
CCN(CC)C(CNS(=O)(=O)c1cccc(C#N)c1)c1ccsc1 (centres undefined)	i
Cc1cccc(-c2ccc3c(c2)C(=O)N2C[C@H](O)C[C@H]2C(=O)N3)c1C	i
Cc1ccc(NC2=C(C(=O)N3CCOCC3)S(=O)(=O)c3ccccc32)cc1F	i
C=C(C)CN1CCN(c2nc3c(c(=O)[nH]c(=O)n3C)n2Cc2ccccc2F)CC1	i
CCC1CCCCN1C(=O)Cn1c(-c2ccccc2)nc(C)cc1=O (centres undefined)	i
O=C(Nc1ccccc1)O[C@@H]1CO[C@H]2[C@@H]1OC[C@@H]2n1nnnc1SC1CCCC1	i
COc1ccccc1-c1nc(CSc2nc(C)cc(=O)[nH]2)c(C)o1	i
O=C(CCc1ncc(-c2ccc(Cl)cc2)o1)N1CCCC(O)C1 (centres undefined)	i
Cc1cccc(CN2CC(Oc3cccc(C(=O)NCC4CC4)c3)C2)c1	i
O=C1OCCCN1CCNc1ccc(-c2nc(-c3ccccc3F)no2)cn1	28µM*
CCN(C)C(=O)C(C)N1CCc2onc(C(c3ccccc3)c3ccccc3)c2C1 (centres undefined)	i
CN1CCN(C(=O)c2ccc(CNC(=O)c3cc4cc(F)ccc4[nH]3)cc2)CC1	i
Cc1noc(C)c1[S+](=O)([O-])N1CCC2(CC1)CC(=O)c1ccccc1O2	20µM*
CC1CCCCN1Cc1nc2c(c(=O)n(C)c(=O)n2C)n1CC(N)=O (centres undefined)	i
O=C(CN1CCN(C(=O)c2cc(-c3ccccc3Cl)n[nH]2)CC1)N1CCCCC1	i
O=C(NC1CC1)c1ccc2nnc(-c3ccc(C(F)(F)F)cc3)n2c1	56µM*
O=C([C@H]1C[C@H](Oc2cccnc2)CN1C(=O)NC1CCCC1)N1CCOCC1	i
O=C(N[C@H]1CCN2C(=O)c3cc(Br)ccc3NC(=O)[C@@H]2C1)c1ccco1	i
CC(=O)Nc1cccc(-c2nc(-c3c(C)noc3C)cc3cc(CO)oc23)c1	40µM*
Cc1ccc(NC(=O)Cn2c(C)cc(C)c(C#N)c2=O)cc1F	i
SMILES	KDM5B inhibitor
Cn1ccnc1-c1ccc(N2CC[C@@]3(O)CCN(S(C)(=O)=O)C[C@H]3C2)nn1	32µM*
O=C1CCN(C(=O)[C@@H]2CCCN2S(=O)(=O)c2cccc3cccnc23)CCCCCCN1	i
O=C(Nc1ccccc1C(=O)N1CCOCC1)c1cccc(Br)c1	i
O=C(CCc1c[nH]c2ccccc12)NCC#Cc1cccc(C(F)(F)F)c1	i
COc1cccc(CCC(=O)N2CCC(OCC3CC3)C2)c1 (centres undefined)	i
Cc1cc(C)cc(-n2ncc3c(=O)n(CC(O)COc4ccc(F)cc4)cnc32)c1 (centres undefined)	i
Cc1cc(-c2cc3c(cn2)CN(CC2CCOCC2)CCN3)ccn1	35µM*
O=C1CC(c2cc(Br)ccc2F)c2cc3c(cc2N1)OCO3 (centres undefined)	i
COCCN1C(=O)c2cccn2CC1CNC(=O)c1cccc(F)c1 (centres undefined)	i
O=C(Nc1ccc(NC(=O)C2CCN(c3nc4ccccc4o3)CC2)cc1)C1CC1	i
CC(C(=O)NC1CCCC1)N(C)Cc1ccc(C(F)(F)F)cc1 (centres undefined)	i
Cc1cccc(/C=N/NC(=O)c2ccc(C(C)(C)C)cc2)c1	i
COc1ccc(-c2ccccc2NC(=O)C2CCCN(Cc3ccccc3O)C2)cc1 (centres undefined)	i
Cc1ccc(NS(=O)(=O)c2ccc(NC(=O)N3CCCCC3)cc2)cc1	i
Cc1ccc(NC(=O)C(C)N2CCc3ccccc3C2)cc1 (centres undefined)	i
COc1cc2ccccc2cc1C(=O)OCc1ccc(C#N)cc1	i
CN1CCCN(S(=O)(=O)c2ccc(Cl)cc2)c2ccccc21	i
O=C(CCC1CCCC1)Nc1cccc2ncccc12	i
Cc1sc2nc(CN3CCOCC3)nc(N(C)CC(=O)Nc3cccc(F)c3)c2c1C	i
O=S(=O)(c1cc(Cl)ccc1Cl)N1CCCC1c1nnc2ccccn12 (centres undefined)	i
Cc1ccc(Cl)cc1NC(=O)C(=O)c1c(C)[nH]c2ccccc12	i
CCOC(=O)COc1ccc(/C=C(/C#N)c2nc3ccc(C)cc3[nH]2)cc1OCC	i
CCOc1ccc(-c2cc3c(=O)n(CCNC(=O)c4ccc(OC)c(F)c4)ccn3n2)cc1	i
O=C(Cn1ccn2nc(-c3ccccc3)c(CO)c2c1=O)NCc1ccccc1Cl	20µM*
Cc1noc(C)c1-c1cc2c(c(-c3cccc(S(C)(=O)=O)c3)c1)C(=O)N(C)C2	i
SMILES	KDM5B inhibitor
COCCNC(=O)C(NC(=O)CC(C)C)C1CCN(C(=O)c2ccc3c(c2)OCO3)CC1 (centres undefined)	i
CC(C)(C)C(=O)N1N=C(c2ccco2)CC1c1ccc2nccnc2c1 (centres undefined)	i
Cc1ccc(CN2CCC(CNC(=O)Nc3ccc(Cl)cc3)C2)cc1 (centres undefined)	i
c1ccc(-c2cc3c(cn2)NCCN(Cc2ccccn2)C3)cc1	35µM*
O=C(NCCc1csc(-c2cnccn2)n1)C1CC2(CCNCC2)CN1 (centres undefined)	28µM*
N#Cc1ccc(NC(=O)CCCc2cccs2)cc1	i
O=C(N[C@H]1CO[C@H]2[C@@H]1OC[C@H]2OCc1ccccc1)c1ccccc1	i
Cn1nc(CC(=O)NCC(=O)OCc2ccccc2)c2ccccc2c1=O	i
O=C(c1cccc(Cl)c1)N1C[C@@H](CO)[C@H](c2ccccn2)C1	i
COCCOC(=O)N1CCC(Oc2cnc3c(ccn3-c3cncnc3)c2)CC1	i
CC1=C[C@@H](CNc2ccccn2)[C@H](C(C)C)C[C@H]1Cc1nnc(-c2ccc(C)cc2)o1	i
CC(=O)Nc1cccc(C(C)NC(=O)NC(c2ccc(Cl)cc2)C(C)C)c1 (centres undefined)	i
Cc1ccc(C(=O)N2CCC(c3noc(C4CC4)n3)C2)cn1 (centres undefined)	i
CS(=O)(=O)N(Cc1csc(-c2cccs2)n1)C1CCN(C(=O)c2ccccc2Cl)CC1	i
Cc1cc(C)n2nc(C)c(C(=O)N[C@@H]3COCC[C@@H]3OCC3CC3)c2n1	22µM*
COC(=O)c1cc(-c2nc3ccccc3[nH]2)c(-c2ccc(OC)cc2)nc1C	i
CS(=O)(=O)CCCN	i
COc1ccc(CN2C[C@H](O)C[C@H]2c2nc(-c3cccc(C)c3)no2)c2ccccc12	22µM*
O=C(NCc1cccnc1)c1ccc2oc(-c3ccc(C(F)(F)F)cc3)nc2c1	i
Cc1cc(CNC(=O)C2CCCCC2)c2ccccc2n1	i
O=C(NCCc1ccc(Cl)cc1)c1nc(-c2ccc(F)cc2)c2cnccn12	32µM*
CC(=O)Nc1ccc(NC(=O)CC2C(=O)NCCN2C(=O)CN2CCN(c3ncccn3)CC2)cc1 (centres undefined)	i
OCC1CN(c2ncccn2)CC12CCN(Cc1ccc3cc[nH]c3c1)CC2 (centres undefined)	28µM*
COCCNC(=O)c1cccc2c1-c1ccccc1C2=O	i
CCN(CC)c1nc2ccccc2nc1C(=O)Nc1cccc(C)c1C	i
